Screens from PubChem.
Shiga toxin inh: inhibitors of Shiga toxin in Vero cells. Vero cells, Shiga toxin protein synthesis inhibition reporter. inhibition, % at 38.7 µM. 9.2% of 290,000 active; in the data active means inhibition mostly above about 28%, no sharp cut-off; inactive means mostly below about 43%; further: 0% is about no effect
Pf growth 48h: P. falciparum growth inhibition at 48 hours (one generation); P. falciparum luciferase growth in erythrocytes, 48 h; Potency, µM (highest dose often 28.7 µM), inactives show top-dose activity change, negative = inhibition, usual class: inhibitors; 5.9% of 310,000 active; further: potency means the concentration at half of the fitted maximal effect; on the % scale 0 is the no-effect control and ±100 the full control effect
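Luminescence readout; reporter = integrated firefly luciferase in P. falciparum. RBC culture at 2% hematocrit, 0.1% parasitemia final, 37 C/5% CO2; decreased signal taken as growth inhibition.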
HCV inh: HCV inhibition | 3.4% of 340,000 active | Potency, µM (doses to about 41.8 µM), inactives show at the highest dose activity change, negative = inhibition, usual class: inhibitors | Huh7.5.1 HCVcc-Cre infection, luciferase reporter, 44 h; further: potency means the concentration at half of the fitted maximal effect; on the % scale 0 is the no-effect control and ±100 the full control effect
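Luciferase read-out (15 sec integration) after a 15 min room-temperature substrate step quantifies HCVcc-Cre infection. Cells, 1,000 per well, had compound added 4 h post-plating, then virus at ~0.5 moi, and were cultured 44 h.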
HCMV inh: human cytomegalovirus inhibition; AID 1259415; HFF cells, HCMV-luciferase reporter, 72 h; stronger effect = lower value; 4.5% of 410,000 active; activity change, negative = inhibition, % at 57.5 µM; in the data active means activity change below about -60%; inconclusive means no clear call, values can overlap the other calls; inactive means above about -39%; further: on the % scale 0 is the no-effect control and ±100 the full control effect
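Steps: HFFs plated, 16 h 37C; compounds added; HCMV-luciferase added to MOI 1 PFU/cell; 72 h 37C; OneGlo reagent, 5 min room temperature; luminescence read, normalized to controls.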
Pf growth 96h: inhibits malaria parasite growth, 96 h. 6.9% of 320,000 active. P. falciparum luciferase reporter growth, 96 h. Potency, µM (series often up to 28.7 µM), for inactives: at the highest dose activity change, negative = inhibition, hits mostly inhibitors; further: potency means the concentration at half of the fitted maximal effect; on the % scale 0 is the no-effect control and ±100 the full control effect
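Cell-based qHTS: luciferase-tagged P. falciparum in erythrocytes (2% hematocrit, 0.05% parasitemia final) incubated with compounds for 96 hours, 37 C, 5% CO2; luciferase detection reagent then added and luminescence measured.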
CHX counter: counter-screen for Shiga toxin inhibitors: cycloheximide protein synthesis inhibition. 12% of 300,000 active. AID 2314. max response, %. cell reporter, cycloheximide protein synthesis inhibition counterscreen; in the data active means max response mostly above about 13%, no sharp cut-off; inactive means mostly below about 14%; further: read at 38.3 µM for the half of the compounds with a filed dose; 0% is about no effect
* marks the source's active call; other numbers are inactive results; i = inactive; ? = inconclusive; . = not tested or not shown; + = active, no number; ! = not confirmed by another sample. Hits are enriched below; roughly 21% of the tested compounds scored in any of these assays. Unless noted, the call rests on the fitted dose curve; in most records, active means well fitted inhibition curve with a large enough effect; inconclusive means small, poorly fitted or top-dose-only effect, or another doubt; inactive means no such curve, though single readings can be large or run the other way.

SMILES	Shiga toxin inh	Pf growth 48h	HCV inh	HCMV inh	Pf growth 96h	CHX counter
CC(C)COC(=O)CCNc1n[nH]c(=O)[nH]c1=O	1	0%	3%	-33	9.3µM*	-1
CC1(C)CC(NC(=O)c2ccccc2)CC(C)(C)N1	-7	-3%	2%	-9	?	-4
Cc1cc(C(=O)NNC2CC(=O)N(c3ccc4ccccc4c3)C2=O)c(C)o1 (configuration not stated)	-19	-2%	20%	-11	-5%	-1
COC(=O)Nc1nc2ccc(SC(C)C)cc2[nH]1	.	60%	?	-82*	39%	.
CCOC(=O)c1cc(S(=O)(=O)Nc2c(C)cc(C)cc2C)[nH]n1	.	.	.	-2	.	.
CCOc1ccc(N/C(=N/c2nc(C)cc(C)n2)NC(=O)CC)cc1	26	-5%	?	-9	-1%	-3
O=C(NC1CCCCC1)C(c1ccc2ncccc2c1)N(Cc1ccco1)C(=O)c1ccc2c(c1)OCCO2 (configuration not stated)	-5	5.2µM*	-9%	-36	2.6µM*	3
O=C(N/N=C/C=C/c1ccccc1[N+](=O)[O-])c1cccnc1	14	4%	10%	-10	?	6
O=C(CSCc1ccccc1Cl)NNC(=S)Nc1ccccc1	33	55%	12%	16	80%	11*
CCOC(=O)c1cc(-c2ccccc2)sc1NC(=O)C(C)C	10	?	-5%	10	?	4
N/N=C(\c1ccccc1)C12CN3CN(CN(C3)C1)C2	-8	32%	1%	?	6%	5
O=C(CNC(=O)c1ccccc1Cl)Nc1ccc(F)cc1	11	28%	?	-10	?	19*
COC(=O)c1ccccc1NC(=O)C1CC(c2ccc(F)cc2)=NO1 (configuration not stated)	25	28%	?	-25	10µM*	-4
Cc1ccc(NC(=O)c2cc(-c3ccco3)nc3ccccc23)cc1S(=O)(=O)N1CCOCC1	27	-145%	-14%	-3	?	9
CC1CCN(S(=O)(=O)c2nnc(NC(=O)c3ccccc3Br)s2)CC1	7	38%	4%	-6	-25%	-4
Nc1nc2n(n1)C(c1ccccc1Cl)CC(c1ccc(F)cc1)N2 (configuration not stated)	-6	.	6%	13	1.7µM*	-3
COc1ccccc1Nc1nc2c(s1)CCC2	68*	?	-12%	-23	?	36*
COc1ccc(Cl)cc1NC(=O)c1cc(-c2ccccc2)on1	.	73%	10%	61	?	-1
COc1cc(/C=N/N=C2/NC(=O)C(c3ccccc3)S2)ccc1O (configuration not stated)	-2	-16%	8%	-65*	-12%	6
C=CCn1c(=N)n(CC(=O)c2ccc(Br)s2)c2ccccc21	-15	12µM*	?	-74*	13µM*	-3
CN(C)c1oc(/C=C/c2ccc(F)cc2)nc1C#N	.	.	.	47	.	.
COc1ccc(NC(=O)Cn2c(=O)cnc3ccccc32)cc1S(=O)(=O)N1CCCCC1	.	?	?	13	-4%	.
CCN(C(=O)Cn1nc(Cc2ccncc2)c2ccccc2c1=O)c1cccc(Cl)c1	.	.	.	-35	.	.
O=C(NC(=S)NCc1ccccc1)c1ccc(Br)o1	27	22%	.	?	2%	12
N#C/C(=C\c1ccncc1)c1nc2c(s1)CCCC2	42*	4%	8%	-32	7%	21*
COc1cccc(CNc2nc(-c3cccnc3)nc3ccccc23)c1	-10	-10%	?	-18	?	-5
O=C(CSc1ccc(-c2ccccc2)nn1)N1CCOCC1	19	29%	5%	11	-20%	24*
CCOC(=O)c1[nH]c2ccccc2c1NC(=O)c1cc(OC)c(OC)c(OC)c1	.	.	-26%	73	.	.
O=C(CCN1C(=O)/C(=C\c2ccccc2)SC1=S)N1CCOCC1	-2	12µM*	-6%	-11	-14%	-1
C=C1CC2(CC(c3ccccc3)OC(c3ccccc3)C2)OC1=O (configuration not stated)	.	.	?	-7	.	.
